The source made the active and inactive calls. Unless noted, the rule behind the calls is not given here.

A short description of experiment [1]: resazurin metabolic signal in HepG2 cells – cell-based, resazurin fluorescence, 24 h, PK04 Diversity Set, profiling panel (AID 1172). Note: test concentration not given here. The settings on record: HepG2 viability, higher = more signal. Background: Alamar Blue is a resazurin reagent that responds to reducing activity.
The nature of experiment [2]: budding yeast growth changes without added modifier – OD600, strain BY4716, 24 h, basal condition, primary screen (AID 1173). The settings on record: S. cerevisiae BY4716 growth, OD600, 24 h; higher = more signal, called active from +8 up or from −8 down.
Experiment [3] in a line: viability profiling in MM1S myeloma cells – cell-based, resazurin fluorescence, basal, 24 h, PK04 Diversity Set, profiling panel (AID 1174). Note: test concentration not given here. The settings on record: higher = more signal, called active from +8 up or from −8 down.
Experiment [4] concerns the target Dihydroorotate dehydrogenase (quinone), mitochondrial (Plasmodium falciparum (isolate 3D7)) (UniProt Q08210). The experiment is described as follows: inhibition of P. falciparum DHODH – biochemical, C-terminal His tag, absorbance 600 nm, primary screen (AID 1175).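 Note: recombinant parasite enzyme with a five histidine tag at its C terminus; test concentration not given here.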 The settings on record: PfDHODH enzyme, DCIP absorbance 600 nm; higher = more signal, called active from +8 up or from −8 down.

Experiment [5] is described as follows: inhibition of PAO1 biofilm formation – strain PAO1, LB-PBS medium, absorbance 600 nm, primary screen (AID 1176). Note: test concentration not given here. As to conditions: P. aeruginosa PAO1 growth/biofilm, A600, 12 h; higher = more signal.
Experiment [6] is described as follows: growth modulation of vineyard yeast isolate – strain RM11-1a, OD600, basal, 24 h, primary screen (AID 1177).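 Note: cultures grown under basal conditions with no added stressor; test concentration not given here.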 The settings on record: S. cerevisiae RM11-1a growth, OD600, 24 h; higher = more signal, called active from +8 up or from −8 down.
A short description of experiment [7]: growth of efflux-deficient E. coli DRC39 – strain DRC39, OD650, 24 h, E. coli filamentation inducers, primary screen (AID 1178).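 Note: growth measured as culture turbidity by optical density at 650 nm; test concentration not given here.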 The settings on record: E. coli DRC39 acrAB, higher = more signal, called active from +8 up or from −8 down.
Experiment [8] in a line: growth of efflux-deficient E. coli DRC39 – strain DRC39, OD650, 48 h, E. coli filamentation inducers, primary screen (AID 1179).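 Note: screen aims at cell division blockers that make cells filament.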 The settings on record: E. coli DRC39 delta-acrAB growth, higher = more signal, called active from +8 up or from −8 down.
Experiment [9] can be described thus: viability profiling in RPMI8226 myeloma cells – cell-based, resazurin fluorescence, basal, 24 h, PK04 Diversity Set, profiling panel (AID 1180).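 Note: RPMI8826 multiple myeloma cell line at 5000 cells per well; test concentration not given here.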 The settings on record: higher = more signal.
Experiment [10] deals with E3 ubiquitin-protein ligase XIAP (Homo sapiens) (UniProt P98170). Nature of the experiment: small molecules binding XIAP protein – biophysical, small-molecule microarray, fluorescence 635 nm, primary screen (AID 1181).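 Note: score merges 667 nm emission and signal to noise over triplicate slides.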 The settings on record: higher = more signal.
Sequence of E3 ubiquitin-protein ligase XIAP (Homo sapiens) (P98170 whole entry, looked up): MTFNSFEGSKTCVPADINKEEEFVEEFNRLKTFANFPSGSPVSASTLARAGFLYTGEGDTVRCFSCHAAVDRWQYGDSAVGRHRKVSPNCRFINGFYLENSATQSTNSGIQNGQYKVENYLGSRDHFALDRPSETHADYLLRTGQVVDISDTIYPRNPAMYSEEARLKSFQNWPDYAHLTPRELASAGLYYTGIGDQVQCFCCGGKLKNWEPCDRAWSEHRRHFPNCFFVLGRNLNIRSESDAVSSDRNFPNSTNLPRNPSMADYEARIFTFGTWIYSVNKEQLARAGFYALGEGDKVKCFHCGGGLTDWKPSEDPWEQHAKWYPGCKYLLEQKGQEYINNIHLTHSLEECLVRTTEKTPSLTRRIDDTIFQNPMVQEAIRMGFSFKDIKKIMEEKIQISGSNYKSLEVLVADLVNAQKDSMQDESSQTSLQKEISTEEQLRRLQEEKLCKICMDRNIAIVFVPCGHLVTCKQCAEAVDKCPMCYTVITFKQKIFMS

Sequence of Dihydroorotate dehydrogenase (quinone), mitochondrial (Plasmodium falciparum (isolate 3D7)) (Q08210 whole entry, looked up): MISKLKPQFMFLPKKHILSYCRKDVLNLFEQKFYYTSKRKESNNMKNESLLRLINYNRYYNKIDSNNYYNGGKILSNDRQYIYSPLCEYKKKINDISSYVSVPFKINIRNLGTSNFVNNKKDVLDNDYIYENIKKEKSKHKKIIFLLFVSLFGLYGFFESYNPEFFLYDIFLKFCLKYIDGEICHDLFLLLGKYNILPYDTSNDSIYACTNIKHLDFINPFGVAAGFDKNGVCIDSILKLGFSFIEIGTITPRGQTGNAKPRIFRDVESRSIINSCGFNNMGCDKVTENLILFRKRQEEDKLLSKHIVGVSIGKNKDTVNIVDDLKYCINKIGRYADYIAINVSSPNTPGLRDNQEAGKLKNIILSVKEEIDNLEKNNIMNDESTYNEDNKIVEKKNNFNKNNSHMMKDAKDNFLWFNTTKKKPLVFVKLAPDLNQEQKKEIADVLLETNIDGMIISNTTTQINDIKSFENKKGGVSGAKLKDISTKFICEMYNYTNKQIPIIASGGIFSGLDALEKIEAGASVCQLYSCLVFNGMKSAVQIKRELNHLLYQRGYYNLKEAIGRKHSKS

Turning to `CC(C)C[C@@H]1NC(=O)[C@H]2C[C@@H](C(=O)NCCCCCCN)[C@@H](c3ccc(O)cc3)N2C1=O`, the z-score is -0.632 in experiment [1]; -0.134 (inactive) in experiment [2]; -0.403 (inactive) in [3]; -0.226 (inactive) in experiment [5]; -0.459 (inactive) in experiment [6]; -0.396 (inactive) in experiment [7]. The values for the z-score in experiment [8] and in experiment [9] were -0.975 (inactive) and -0.299, respectively. Moreover, the values for the composite z-score in experiment [4] and in experiment [10] were 0.0444 (inactive) and -0.338, respectively.

With `COCCCNC(=O)[C@@]1(Cc2ccccc2N=[N+]=[N-])N=C(c2ccc(OCCCO)cc2)O[C@H]1c1ccccc1N=[N+]=[N-]`, the z-score in [1] is -0.993; in experiment [2], -0.181 (inactive); in [3], -2.32 (inactive); in experiment [5] it was 0.454 (inactive); in experiment [6], 1.83 (inactive); in experiment [7], 0.478 (inactive). The z-score in experiment [8] was -0.607 (inactive); in experiment [9], -1.99. The composite z-score in experiment [4] is 1.21 (inactive); in [10], 0.323.

For `[N-]=[N+]=NCc1ccccc1[C@@H]1OC(c2ccc(OCCCO)cc2)=N[C@]1(CCS(=O)(=O)c1ccccc1)C(=O)NCCN1CCOCC1`, the z-score in [1] is -1.13; in experiment [2], -0.276 (inactive); in [3], -0.346 (inactive); in experiment [5], 0.286 (inactive); in [6], 0.935 (inactive); in experiment [7], 0.239 (inactive). Moreover, the z-score in experiment [8] is 0.564 (inactive); in experiment [9] it was -0.185. For the same molecule, the composite z-score in experiment [4] was 0.328 (inactive); in [10], 0.703.

`CC(C)(C)OC(=O)CC[C@@]1(C(=O)NCCN2CCOCC2)N=C(c2ccc(OCCCO)cc2)O[C@@H]1c1ccccc1N=[N+]=[N-]`: the z-score in experiment [1] was -0.583; in [2] it was -0.643 (inactive); in experiment [3] it was -1.76 (inactive); in experiment [5], 0.41 (inactive); in experiment [6], 0.0002 (inactive); in [7], -0.0723 (inactive). For the same molecule, the z-score in [8] was -0.169 (inactive); in experiment [9] it was -0.601. Also, the composite z-score is -0.462 (inactive) in experiment [4] and 0.0877 in experiment [10].

Turning to `C[N+](C)(C)CCCCNC(=O)[C@H]1C[C@H]2C(=O)N[C@@H](Cc3ccccc3)C(=O)N2[C@H]1c1ccc(O)cc1`, the z-score was -1.87 in [1]; 0.606 (inactive) in [2]; -0.0345 (inactive) in experiment [3]; 0.516 (inactive) in experiment [5]; 0.644 (inactive) in experiment [6]; 0.783 (inactive) in [7]. The z-score was 1.17 (inactive) in [8] and -0.9 in [9]. In addition, the figures for the composite z-score in [4] and in experiment [10] were -30.9 (active) and -0.355, respectively.

`COCCOC(=O)N1C(=O)[C@@]2(c3cc(C#Cc4ccc(OC)cc4)ccc31)[C@H](C(N)=O)[C@H]1C(=O)O[C@H](c3ccccc3)[C@H](c3ccccc3)N1[C@@H]2c1ccccc1OCCO`: the z-score was -0.483 in experiment [1]; 1.06 (inactive) in [2]; -2.17 (inactive) in [3]; 2.94 (inactive) in [5]; 1.5 (inactive) in experiment [6]; -0.688 (inactive) in experiment [7]. Besides, the figures for the z-score in experiment [8] and in [9] were -0.469 (inactive) and -2.68, respectively. Further, the composite z-score was 0.361 (inactive) in [4] and 0.0748 in [10].

In the case of `CN1C(=O)C2C=CC(C(O)C3CCCCC3)N(Nc3ccc([N+](=O)[O-])cc3[N+](=O)[O-])C2C1=O` (stereo not given), the z-score in experiment [1] was -0.248; in [2] it was 0.819 (inactive); in experiment [3], -0.778 (inactive); in experiment [5] it was -0.159 (inactive); in [6], -0.0006 (inactive); in experiment [7], -0.719 (inactive). The z-score in experiment [8] is -0.556 (inactive); in experiment [9] it was -0.373. In addition, the composite z-score in [4] is -0.877 (inactive); in experiment [10], 0.618.

For the molecule `COc1ccc(C(O)C2C=CC3C(=O)N(c4ccccc4)C(=O)C3N2Nc2ccc(C(C)C)cc2)cc1OCc1ccccc1` (stereo not given), the z-score was -0.217 in [1]; -1.78 (inactive) in experiment [2]; -0.0284 (inactive) in experiment [3]; 2.33 (inactive) in [5]; 0.165 (inactive) in experiment [6]; -1.91 (inactive) in [7]. For the same molecule, the z-score in experiment [8] was -1.38 (inactive); in experiment [9], -0.291. In addition, the composite z-score in experiment [4] was 0.785 (inactive); in experiment [10] it was -0.0535.

With `O=C1O[C@H](c2ccccc2)[C@H](c2ccccc2)N2[C@H]1[C@@H](C(=O)Nc1nc3ccccc3s1)[C@]1(C(=O)Nc3ccc(C#CCCO)cc31)[C@H]2c1ccc(OCCO)cc1`, the z-score in [1] was -0.251; in [2] it was 1.2 (inactive); in experiment [3], 0.527 (inactive); in experiment [5] it was 1.85 (inactive); in experiment [6], 1.67 (inactive); in [7], -0.567 (inactive). The z-score in [8] is 0.161 (inactive); in [9] it was -1.3. The composite z-score in experiment [4] is -1.6 (inactive); in experiment [10], 0.0637.

As for `COC(=O)[C@@]1(Cc2ccc(OC)cc2)[C@H]2c3cc(C(=O)N4CCCC4)n(Cc4ccccc4)c3C[C@H]2CN1C(=O)c1ccccc1`, the z-score was -2.62 in [1]; 1.04 (inactive) in experiment [2]; -0.912 (inactive) in experiment [3]; 0.219 (inactive) in experiment [5]; 0.479 (inactive) in experiment [6]; -0.559 (inactive) in experiment [7]. For the same molecule, the z-score in experiment [8] is 0.0434 (inactive); in experiment [9], -3.16. The composite z-score in [4] was -0.264 (inactive); in experiment [10], -0.065.

`O=C1OCCC/C=C\[C@H]2OC34C=CCN(c5ccc6ccccc6c5)C(=O)[C@H]3N(CCCCCCO)C(=O)[C@@H]4C12` (stereo not given in full): the z-score was -0.156 in experiment [1]; -1.28 (inactive) in [2]; 0.241 (inactive) in experiment [3]; 0.481 (inactive) in experiment [5]; -1.49 (inactive) in [6]; 0.374 (inactive) in experiment [7]. Moreover, the values for the z-score in experiment [8] and in [9] were 1.01 (inactive) and 0.152, respectively. The composite z-score was -1.97 (inactive) in [4] and 0.115 in experiment [10].

Take `CCOC1=C2C(CN(S(=O)(=O)c3ccc(C)cc3)C2c2ccc(C)cc2)C2C(=O)N(c3ccccc3)C(=O)C2C1` (stereo not given): the z-score in experiment [1] was -0.635; in [2] it was 0.941 (inactive); in experiment [3], -0.193 (inactive); in [5], -0.2 (inactive); in experiment [6], 0.413 (inactive); in [7] it was -0.392 (inactive). Moreover, the z-score in experiment [8] was 0.758 (inactive); in experiment [9], 0.366. Also, the figures for the composite z-score in experiment [4] and in experiment [10] were -1.12 (inactive) and -0.0773, respectively.

On to `O=C(NCc1ccccc1)[C@@]1(CCS(=O)(=O)c2ccccc2)N=C(c2ccc(OCCCO)cc2)O[C@H]1c1ccccc1`, for which the z-score in [1] is 1.36; in experiment [2] it was 1.01 (inactive); in experiment [3] it was -0.705 (inactive); in [5], -0.0304 (inactive); in experiment [6], 1.46 (inactive); in experiment [7], 0.714 (inactive). Moreover, the z-score in experiment [8] was 1.62 (inactive); in experiment [9], 0.448. Further, the composite z-score in experiment [4] is 1.05 (inactive); in experiment [10] it was 0.202.

Source of the values: PubChem BioAssay.
